This is part of a sample that, as a whole, favours compounds with a hit. Of some 79,000 tested, about 15% had one in any assay. Cut-off read from the data, not from the text of the source: active = growth inhibition above about 70%; inactive = the rest.
Key:
[1] = NCI Yeast Anticancer Drug Screen. Data for the rad50 strain (AID 155);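 note: 0% = growth of vehicle-only cultures of the same strain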; details: S. cerevisiae rad50 strain growth inhibition; at 50.0 µM; active compounds read high
Summary of the method: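 Inhibition values express reduced yeast growth in compound-treated cultures relative to vehicle-treated controls.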

[2] = NCI Yeast Anticancer Drug Screen. Data for the mec2-1 strain (AID 157); details: S. cerevisiae mec2-1 strain, at 50.0 µM, active compounds read high
Summary of the method: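 Compounds were applied to mec2-1 yeast cells. Their growth was then compared with that of vehicle-treated cultures to give growth inhibition.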

[3] = NCI Yeast Anticancer Drug Screen. Data for the sgs1 mgt1 strain (AID 161);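 note: 0% = growth of cultures given vehicle only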; details: S. cerevisiae sgs1 mgt1 strain, at 50.0 µM, active compounds read high
Summary of the method: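 This yeast growth screen uses a strain with defined DNA-repair lesions; compound-treated growth is compared with vehicle-treated growth.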

[4] = NCI Yeast Anticancer Drug Screen. Data for the cln2 rad14 strain (AID 165);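 note: 0% = growth equal to vehicle treated cultures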; details: S. cerevisiae cln2 rad14 strain, at 50.0 µM, active compounds read high
Summary of the method: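 Strain: cln2 rad14 yeast, altered in cell cycle control and DNA damage repair. Read-out: growth inhibition vs vehicle.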

[5] = NCI Yeast Anticancer Drug Screen. Data for the bub3 strain (AID 167); details: S. cerevisiae bub3 mutant strain, at 50.0 µM, active compounds read high
Summary of the method: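 Steps: expose the mutant yeast strain to compound; grow alongside vehicle-treated cultures; measure growth; express inhibition against the vehicle cultures.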

[6] = NCI Yeast Anticancer Drug Screen. Data for the mlh1 rad18 strain (AID 175); details: S. cerevisiae mlh1 rad18 strain growth inhibition; at 50.0 µM; active compounds read high
Summary of the method: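 A repair-deficient yeast strain is exposed to test compound, and growth is scored relative to vehicle-treated controls.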

Measured: growth inhibition

COc1cc2c(c(OC)c1OC)-c1ccc(OC)c(=O)cc1[C@@H](NC(=O)c1ccccc1)CC2
inactive: [1] 11.7% | [2] 7.15% | [3] 18.7% | [4] -0.05% | [5] 14.2% | [6] 18.9%

N#CC(CN1CCOCC1)[N+](=O)[O-] (configuration not stated)
inactive: [1] -2.2% | [2] -4.6% | [3] -14.2% | [4] -24.6% | [5] 16.6% | [6] -13.6%

CCCCN(CCCC)CC1OCCO1
inactive: [1] -6.35% | [2] -0.5% | [3] -2.45% | [4] -16.6% | [5] 2.7% | [6] -2.6%

O=C1c2ccc3c([nH]c4ccccc43)c2C(=O)N1c1ccccc1
inactive: [1] 19.7% | [2] -2% | [3] 21.8% | [4] 11.9% | [5] 13.3% | [6] 7.35%

C=C(Cl)COc1ccc(C(=O)c2ccccc2)cc1
inactive: [1] -4.5% | [2] -9% | [3] -6.5% | [4] -64% | [5] -7.25% | [6] -14.9%

CC(C)CN1CC(=O)N2Cc3ccccc3CN2C(=O)C1
inactive: [1] -28.6% | [2] -10.2% | [3] -17.4% | [4] -4.95% | [5] -1.3% | [6] -2.5%

CCOC(OCC)C(=O)NNC(C)C
inactive: [1] 15.4% | [2] -7.85% | [3] -2.15% | [4] -39.9% | [5] 10% | [6] -13.9%

c1c[nH]c(C2Nc3ccccc3CO2)c1 (configuration not stated)
inactive: [1] -11.4% | [2] -13.2% | [3] -18.9% | [4] -22.6% | [5] 1.3% | [6] 9.85%

Cn1cnc([N+](=O)[O-])c1Sc1nnc(C(F)(F)F)n1C
inactive: [1] -7.6% | [2] -6.95% | [3] -9.65% | [4] 7.5% | [5] 3.6% | [6] -6.95%

COC1NC(=O)Oc2ccccc21 (configuration not stated)
inactive: [1] -6.25% | [2] 29.5% | [3] -8.95% | [4] -3.3% | [5] -12.5% | [6] -19.4%

Cc1cc(Cl)cc(Cl)c1OCC(=O)O
inactive: [1] 6.3% | [2] -1.35% | [3] 4.4% | [4] -24.3% | [5] -1.75% | [6] 0.05%

CCOc1ccc(NC(=O)C(=O)C(C(=O)c2ccc3ccccc3c2)C2OC(=O)c3ccccc32)cc1 (configuration not stated)
inactive: [1] 13.1% | [2] 3.45% | [3] -2.4% | [4] -17.6% | [5] 7.85% | [6] 6.8%

O=C(O)c1cccnc1C(=O)Nc1cccc2ccccc12
inactive: [1] 13.1% | [2] 13.4% | [3] 12.6% | [4] 0.9% | [5] 10.2% | [6] -16.6%

CCCCCC1(C)OCC(c2ccccc2)O1 (configuration not stated)
inactive: [1] -12.8% | [2] -9.45% | [3] -21% | [4] -47% | [5] -13.3% | [6] 21.1%

COC(=O)/C(=C/C=C/c1ccccc1)N=[N+]=[N-]
inactive: [1] -20.5% | [2] 7.5% | [3] -12% | [4] -11.6% | [5] 3.2% | [6] -10.1%

c1ccc2c3c(ccc2c1)Oc1ccc2ccccc2c1C3CCC1c2c(ccc3ccccc23)Oc2ccc3ccccc3c21
inactive: [1] -8.75% | [2] -19.6% | [3] -4.9% | [4] 1.5% | [5] -17.2% | [6] 7.75%

CCCCOC1NC(=O)Oc2ccccc21 (configuration not stated)
inactive: [1] -9.35% | [2] 4% | [3] -3.15% | [4] -28.5% | [5] -4.95% | [6] 15.1%

O=C(O)c1cccc([N+](=O)[O-])c1C(=O)O
inactive: [1] 15.3% | [2] 11.3% | [3] 11.4% | [4] 7.9% | [5] -1.9% | [6] 17.2%

CC(C)(C)NC(=O)NCc1ccc(Cl)cc1
inactive: [1] -0.5% | [2] -16.1% | [3] -12.1% | [4] -29.6% | [5] 1% | [6] -9.8%

O=C1C(c2ccccc2)=C(c2ccccc2)C(c2ccc(Sc3ccc(C4=C(c5ccccc5)C(=O)C(c5ccccc5)=C4c4ccccc4)cc3)cc2)=C1c1ccccc1
inactive: [1] 12.9% | [2] 22.6% | [3] 30.6% | [4] 15.7% | [5] -1.2% | [6] 24.2%

Cc1csc2[nH]c(=O)[nH]c(=O)c12
inactive: [1] 5.5% | [2] 6.05% | [3] -1.4% | [4] -28.1% | [5] -15.2% | [6] 4.5%

COc1cccc(Oc2c(O)c3ccc(OC)cc3oc2=O)c1
inactive: [1] 1% | [2] 11.2% | [3] -2.1% | [4] 27.2% | [5] 0.05% | [6] 8.75%

Cc1[nH]c(=O)n2c(C)nnc2c1C(=O)Nc1cc(Cl)cc(Cl)c1
inactive: [1] 15.2% | [2] -0.45% | [3] 39% | [4] 18.4% | [5] 7.5% | [6] 31.2%

CC1Cc2c(cc(N)nc2Br)NC1=O (configuration not stated)
inactive: [1] -10.6% | [2] -6.05% | [3] 6.95% | [4] 19.2% | [5] 3.35% | [6] 10.1%

O=C(/C=C/c1ccccc1)Nc1ccccc1C(F)(F)F
inactive: [1] 4.45% | [2] 9.05% | [3] 0.7% | [4] -3.7% | [5] 12.6% | [6] 18.2%

Cc1ccc(CN(CCO)Cc2ccccc2)cc1
inactive: [1] 1.75% | [2] 39% | [3] 28.1% | [4] 0.65% | [5] 43.1% | [6] 47.1%

COc1c(Cl)c(Cl)c([N+](=O)[O-])c(Cl)c1Cl
inactive: [1] 40.4% | [2] 30.1% | [3] 35.5% | [4] 7.65% | [5] 37.9% | [6] 33.2%

O=C(NCCO)c1cc2ccccc2cc1O
inactive: [1] -1.9% | [2] -25.3% | [3] -10.4% | [4] -3.5% | [5] -17.9% | [6] 7.55%

Nc1ccc(N=Nc2ccccc2)c(N)c1
inactive: [1] 29.5% | [2] 19.6% | [3] 27% | [4] -52.1% | [5] 8.55% | [6] 28.6%

OCC1CCCC1
inactive: [1] 12.3% | [2] -18.4% | [3] -0.05% | [4] -2.95% | [5] -1.5% | [6] 9.7%

COC(=O)c1c(C(=O)OC)c2ccccn2c1-c1cc(OC)c(Br)c(=O)o1
inactive: [1] -0.2% | [2] -17.8% | [3] -7.6% | [4] -18.9% | [5] -4.15% | [6] -105%

[N-]=[N+]=NC1(Cc2ccccc2)C(=O)Nc2ccccc2C1=O (configuration not stated)
inactive: [1] 0.8% | [2] -10.1% | [3] -19.4% | [4] 4.2% | [5] -5.65% | [6] -16%

CN(C)C1CS(=O)(=O)C1c1ccccc1 (configuration not stated)
inactive: [1] 19.6% | [2] 9% | [3] 7.1% | [4] -19.5% | [5] 8.3% | [6] 1.45%

N=S(=O)(c1ccccc1)c1ccccc1[N+](=O)[O-] (configuration not stated)
inactive: [1] 41.4% | [2] 17.9% | [3] 56% | [4] 49.5% | [5] 19.5% | [6] 57.2%

C=C1CCCC2OC(OC)CCC12 (configuration not stated)
inactive: [1] -23.4% | [2] -10.8% | [3] -6.5% | [4] 0.75% | [5] -21.9% | [6] -10.6%

CCC(=O)COC(C)=O
inactive: [1] -3.75% | [2] -22% | [3] -6.05% | [4] -2.35% | [5] -3.75% | [6] 0.95%

Nc1ccc(C(=O)Nc2cccc(OCc3nc(N)nc(N)c3-c3ccc(Cl)cc3)c2)cc1
inactive: [1] 16.6% | [2] -6.15% | [3] -16.2% | [4] 16.5% | [5] 2.3% | [6] 13.2%

Cc1c(C(=O)Nc2ccc(Cl)c(C(F)(F)F)c2)oc2cc(O)ccc2/c1=N\NC(N)=S
inactive: [1] -12.3% | [2] -14.4% | [3] -23.6% | [4] -7.85% | [5] -7.35% | [6] -17.4%

CCCC=Nc1ccccc1
inactive: [1] 8.3% | [2] 3.65% | [3] 14.5% | [4] -19.9% | [5] 10.8% | [6] 13.1%

OC1c2ccccc2-c2ccc(N(Cc3ccccc3)Cc3ccccc3)cc21 (configuration not stated)
inactive: [1] 6.95% | [2] 11.4% | [3] 3.75% | [4] 30.8% | [5] -9% | [6] 23.8%

CCn1c(O)c(C=Nc2ccccc2)s/c1=N/Nc1nc(C)c(C(C)=O)s1
inactive: [1] 24.6% | [2] 5.25% | [3] 17.2% | [4] 16.1% | [5] 42.9% | [6] 21.2%

CCCC(=O)Oc1ccc(Cl)cc1
inactive: [1] 12.9% | [2] -4.45% | [3] 1.35% | [4] 20.1% | [5] 1.45% | [6] -6.65%
